In PubChem BioAssay AID1780 (National Center for Advancing Translational Sciences (NCATS), 2009):
The source made the active and inactive calls. Calls come from the whole dose curve; as a rule, active = well fitted curve in the direction sought with a large enough effect; inactive = no such curve, though single readings can be large or run the other way.

Molecular target: Pyruvate kinase PKM (Homo sapiens) (UniProt P14618)
Assay: Confirmation Concentration-Response Assay for Activators of Human Muscle isoform 1 Pyruvate Kinase
Conditions: purified hPK-M1, Kinase-Glo ATP luminescence, 1 h; series mostly up to 57.5 µM
Description: Confirmatory assay NIH Chemical Genomics Center [NCGC] Matthew G. Vander Heiden, M.D., Ph.D. [Harvard Medical School, 77 Avenue Louis Pasteur, Boston, MA 02115] NCGC Assay Overview: Human pyruvate kinase […] (hPK-M1) enzyme was supplied as a highly purified (>95% pure) preparation from Harvard Medical School and assayed for its ability to generate ATP from ADP using phosphoenolpyruvate (PEP) as a substrate. ATP generation was detected in a coupled reaction by luciferase-mediated luminescence, an ATP-dependent process. Pyruvate kinase substrates, PEP and ADP, were present in the assay at Km and approximately 10-fold below Km respectively. The enzyme was assayed at an intermediate level of activity to screen for both inhibitors and activators.
NCGC Assay Protocol Summary for M1-isoform: Three uL of substrate mix (at r.t.) in assay buffer (50 mM Imidazole pH7.2, 50 mM KCl, 7 mM MgCl2, 0.01% Tween 20, 0.05% BSA) was dispensed into white solid bottom 1,536 well microtiter plates so that the final concentrations of substrates in the assay were 0.1 mM ADP and 0.5 mM PEP. 23 nL of compound were delivered by a pin tool and 1 uL of enzyme mix (final concentration of 1 nM) in assay buffer (4 degree Celsius) was added. Plates were incubated at room temperature for 1 hour. Two uL of detection mix (Kinase-Glo, Promega; at 4 degree Celsius protected from light) was added and luminescence read by a ViewLux (Perkin Elmer) at 1 second exposure/plate. Data were normalized to the uninhibited (row 31). Additionally, a no enzyme and 5-fold enzyme control was dispensed in row 32, split equally between the two conditions.

Pyruvate kinase PKM (Homo sapiens), sequence (P14618 whole entry, looked up, canonical isoform): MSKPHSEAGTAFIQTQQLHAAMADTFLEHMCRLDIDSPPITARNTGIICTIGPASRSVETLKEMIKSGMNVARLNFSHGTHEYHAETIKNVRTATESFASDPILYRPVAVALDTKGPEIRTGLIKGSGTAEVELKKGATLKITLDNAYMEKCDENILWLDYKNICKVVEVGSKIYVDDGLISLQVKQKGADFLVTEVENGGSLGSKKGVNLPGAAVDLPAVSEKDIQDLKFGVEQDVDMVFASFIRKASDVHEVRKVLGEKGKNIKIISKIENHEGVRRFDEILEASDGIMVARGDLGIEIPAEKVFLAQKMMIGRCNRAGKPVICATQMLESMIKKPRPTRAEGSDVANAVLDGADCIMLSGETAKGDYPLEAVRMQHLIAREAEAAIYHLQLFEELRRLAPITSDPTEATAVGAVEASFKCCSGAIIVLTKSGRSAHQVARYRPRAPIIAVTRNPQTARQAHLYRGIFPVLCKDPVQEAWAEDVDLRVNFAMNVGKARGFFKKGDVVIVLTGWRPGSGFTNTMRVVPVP

outcome, inactive:
O=S(=O)(c1ccc(F)cc1)N1CCN(S(=O)(=O)c2ccc3c(c2)OCCO3)CC1, Cc1cc2c(s1)c1c(C)nn(Cc3ccccc3F)c(=O)c1n2C, Cc1cc2c(s1)c1cnn(Cc3ccc(C)c(F)c3F)c(=O)c1n2C, Cc1cc2c(s1)c1cnn(Cc3ccc(F)cc3F)c(=O)c1n2C, Cc1cc2c(s1)c1cnn(Cc3ccc(S(C)(=O)=O)cc3)c(=O)c1n2C, Cn1c2cc(B(O)O)sc2c2cnn(Cc3ccccc3F)c(=O)c21, CCc1cc2c(s1)c1cnn(Cc3ccccc3F)c(=O)c1n2C, Cn1c2cc(C=O)sc2c2cnn(Cc3ccccc3F)c(=O)c21, N#Cc1ccc(S(=O)(=O)N2CCN(S(=O)(=O)c3ccc4c(c3)OCCO4)CC2)cc1, O=S(=O)(c1ccc2c(c1)OCCO2)N1CCN(S(=O)(=O)c2ccc3c(c2)OCCO3)CC1, COc1cc2c(s1)c1cnn(Cc3ccccc3F)c(=O)c1n2C, Cc1cc2c(s1)c1cnn(Cc3ccc(Cl)cc3)c(=O)c1n2C, O=S(=O)(NCC1CN(S(=O)(=O)c2ccc3c(c2)OCCO3)C1)c1c(F)cccc1F, O=S(=O)(c1ccc2c(c1)OCCO2)C1CCN(S(=O)(=O)c2c(F)cccc2F)CC1, COc1ccc(S(=O)(=O)N2CCN(S(=O)(=O)c3ccc4c(c3)OCCO4)CC2)cc1, O=S(=O)(c1ccc2c(c1)OCCO2)N1CCN(S(=O)(=O)c2cccc[n+]2[O-])CC1, CC1(C)CCc2cc(S(=O)(=O)N3CCN(S(=O)(=O)c4c(F)cccc4F)CC3)ccc2O1, C[C@@H]1CN(S(=O)(=O)c2c(F)cccc2F)CCN1S(=O)(=O)c1ccc2c(c1)OCCO2, COc1cc(F)c(S(=O)(=O)N2CCN(S(=O)(=O)c3ccc4c(c3)OCCO4)CC2)c(F)c1, C[C@H]1CN(S(=O)(=O)c2ccc3c(c2)OCCO3)CCN1S(=O)(=O)c1c(F)cccc1F, Cc1cc2c(s1)c1cnn(Cc3c(F)cccc3F)c(=O)c1n2C, O=S(=O)(NCCCCCNS(=O)(=O)c1c(F)cccc1F)c1ccc2c(c1)OCCO2, O=S(=O)(c1ccc2c(c1)OCCO2)N1CCN(S(=O)(=O)c2cc(F)c(F)cc2F)CC1, O=S(=O)(NCCCCCCNS(=O)(=O)c1c(F)cccc1F)c1ccc2c(c1)OCCO2, Cn1c2cc([N+](=O)[O-])sc2c2cnn(Cc3ccccc3F)c(=O)c21, CCCc1cc(F)c(S(=O)(=O)N2CCN(S(=O)(=O)c3ccc4c(c3)OCCO4)CC2)cc1F, O=C(CN1C(=O)N/C(=C\c2cccn2-c2cccc(C(=O)O)c2)C1=O)Nc1ccccc1F, O=S(=O)(NCCCCNS(=O)(=O)c1c(F)cccc1F)c1ccc2c(c1)OCCO2, CSc1cc2c(s1)c1cnn(Cc3ccccc3F)c(=O)c1n2C, O=S(=O)(c1cccc(F)c1)N1CCN(S(=O)(=O)c2ccc3c(c2)OCCO3)CC1, O=S(=O)(c1ccc2c(c1)OCCO2)N1CCN(S(=O)(=O)c2ccccc2F)CC1, Cc1cc2c(s1)c1cnn(Cc3cc(C(F)(F)F)cc(Cl)c3F)c(=O)c1n2C, Cc1cc2c(s1)c1cnn(Cc3ccc(C(F)(F)F)cc3)c(=O)c1n2C, O=S(=O)(c1ccccc1)N1CCN(S(=O)(=O)c2ccc3c(c2)OCCO3)CC1, Cc1cc2c(s1)c1cnn(Cc3c(F)cccc3Cl)c(=O)c1n2C, Cc1cc2c(s1)c1cnn(Cc3ccc(C(C)C)cc3)c(=O)c1n2C, CN1CCOc2ccc(S(=O)(=O)N3CCN(S(=O)(=O)c4c(F)cccc4F)CC3)cc21, O=S(=O)(NC1CCN(S(=O)(=O)c2ccc3c(c2)OCCO3)C1)c1c(F)cccc1F (stereo not given), Cn1c2ccsc2c2cnn(Cc3ccccc3F)c(=O)c21, Cc1ccc(Cn2ncc3c4sc(C)cc4n(C)c3c2=O)c(C)c1
